Test results reported in ChEMBL document CHEMBL4888484, “Replenishing the malaria drug discovery pipeline: Screening and hit evaluation of the MMV Hit Generation Library 1 (HGL1) against asexual blood stage Plasmodium falciparum ,using a nano luciferase reporter read-out” (2022).
Among all 150,000 compounds or so, about 540 (0.36%) showed an effect of 50% or more. The entries come from a sample that favours strong results as a whole.

What follows are molecules tested on Plasmodium falciparum (assay: Primary screen in NF54 nanoGlo assay, in single point, at 2uM, 72h; a lower Z score goes with more inhibition). Settings: timepoint 72 hour.
Format: functional, Erythrocyte

Structure (SMILES)	% Inhibition	Z score
CC(C)n1ncc2c1CC(NC(=O)CCC1CCCO1)CC2 (centres undefined)	-3%	0.62
O=C(Cn1ccc([C@H]2CCCNC2)n1)NCc1c(F)cccc1Cl	0%	-0.03
Cc1nnc(-c2ccc3ccn(CC(=O)Nc4ccc(F)c(Cl)c4)c3c2)o1	85%	-10.55
CCC(C(=O)Nc1ccc2c(c1)CN(CCc1ccccc1)C(=O)C(C)O2)c1ccccc1 (centres undefined)	-7%	0.66
O=C(CCc1cc2n(n1)CCN(Cc1ccc3ccccc3n1)C2)NCCO	-16%	2.81
CC(C)N(Cc1ccccc1)C(=O)Cc1csc(-c2cccnc2)n1	-7%	0.9
COc1ccc(C(=O)c2cnc3cc(Cl)ccc3c2-c2ccccc2)cc1	-12%	1.39
N#Cc1ncn(C[C@H]2CCC3(CCCCC3)O2)c1C#N	-10%	1.82
CC(C)OCC(=O)Nc1ccn(CCCn2ccnc2)n1	-7%	1.24
O=C(CCOc1ccc(F)c(Cl)c1)NCc1cccnc1	15%	-2.11
COc1cc(Br)c(NC(=O)N(C)CC(C)C)cc1OC	-13%	1.89
Cc1cc([C@@H]2CCCCN2CCn2cc(Cl)cn2)no1	-11%	1.54
O=C1NCCN1CCN1CCc2[nH]ncc2C1	-10%	1.34
NC1CCC(C(=O)NCC2(c3ccccc3Cl)CCOCC2)C1 (centres undefined)	8%	-1.21
Cn1nc(C(=O)NC2CCN(Cc3ccccc3)CC2)c2ccccc2c1=O	34%	-3.81
COc1ccccc1-c1cc2nc(C)cc(N3CCN(Cc4ccccc4)CC3)n2n1	-10%	1.85
O=C(Nc1cnccc1CO)c1csc(C2CCCCC2)c1	0%	0.04
CCc1nnc(-c2[nH]c(C)c(S(=O)(=O)Nc3cccc(Cl)c3)c2C)o1	-5%	0.66
COCc1cnc(NC(=O)NC2(c3ncccn3)CCOCC2)s1	52%	-0.94
C/C=C(\C)C(=O)N1CCC(N2CCC(C(=O)N3CCCC3)CC2)CC1	-12%	1.74
COc1ccc2nc(O)c(CCC(=O)N3CCCC3)cc2c1	-20%	3.74
CN(C)c1nc(N[C@H]2CCS(=O)(=O)C2)ncc1F	-3%	0.33
CNC(=O)CCCN(C)c1ccnc2cc(Br)cnc12	-9%	1.06
O=C(Nc1ccnn1C1CCC1)c1ccc(-c2cn[nH]c2)cn1	-10%	1.42
CCCNS(=O)(=O)c1ccc(C(=O)N2C[C@H]3CC[C@@H](C2)N(C)C3)cc1	-7%	1.2
C[C@H]1CN(C2=Nc3ccc(C(F)(F)F)cc3Oc3ccccc32)CCN1C(=O)C1CCCCC1	-10%	0.96

Structure (SMILES)	% Inhibition	Z score
COc1ccc(NC(=O)c2ccc3nn(CC(=O)Nc4ccc(F)cc4)c(=O)n3c2)cc1	-26%	2.29
C[C@@H]1CC[C@H](CO)N1C(=O)Cc1cccc(C(F)(F)F)n1	3%	-0.37
CCn1c(-n2nc(C)nc2[C@H]2CCS(=O)(=O)C2)nc2ccccc21	4%	-0.76
CCc1cc(C(=O)N2CC[C@@]3(CCCN(Cc4cccc(OC)c4)C3)C2)on1	-5%	0.79
C[C@@H](NC(=O)c1ccco1)c1ccccc1	0%	0.04
Cc1nc(CNC[C@H](O)c2ccc(Cl)c(F)c2)cs1	10%	-1.19
Cc1cc(C)cc(-c2cc3nc(C)cc(N4CCC(C(=O)NCc5cccc(F)c5)CC4)n3n2)c1	75%	-14.36
CCN1CCN(c2c(CN(C(=O)NC3CCCCC3)C(C)C)c(C)nn2-c2cccc(F)c2)CC1	-10%	1.04
COc1ccccc1OCC(=O)Nc1cc(C)nn1-c1nc2c(c(=O)[nH]1)CCC2	1%	-0.14
C=CCN(C)C(=O)NCc1ccc(Br)c(F)c1	2%	-0.18
CN(C)Cc1ccc(NC(=O)c2cc(F)cc3c(=O)c4cc(F)ccc4[nH]c23)cc1	77%	-11.59
Cc1ccnc(Nc2ccc(N3CCNCC3)nn2)c1	56%	-6.55
Cc1cc(C)c(S(=O)(=O)N2CC[C@H](n3cccn3)C2)s1	-1%	0.1
Cc1ccc(-n2nc(C)cc2NS(=O)(=O)c2c(C)nn(C(C)C)c2C)nn1	-9%	1.42
Cn1cc(NC(=O)c2cc3ccccc3o2)ccc1=O	-4%	0.73
O=C(Nc1c(S(=O)(=O)c2ccccc2)c2nc3ccccc3nc2n1CCc1ccccc1)c1ccc(Cl)cc1	101%	-8.88
O=C(CCC1CCCCC1)NC1CCN(c2cn[nH]c(=O)c2)CC1	-10%	1.05
Clc1cccc(-c2ccc(CNC3CCCCC3)o2)c1	-9%	1.31
Cc1cc(C(=O)Nc2cccc(C(F)(F)F)c2)cc2c1N(C)S(=O)(=O)c1ccccc1-2	-3%	0.47
c1ccc(-c2nc3c(c(N4Cc5ccccc5C4)n2)CCNC3)nc1	-4%	0.52
Cc1cc(O)nc([C@H](C)N(C)CC2CCOCC2)n1	-12%	1.59
O=S(=O)(CCC1Cc2ccccc2C1)N1CCC[C@@](O)(C(F)(F)F)CC1	34%	-3.86
Cc1cc(CC(=O)N[C@@H](C)c2nc(-c3cccnc3)cs2)no1	-5%	0.5
CCOc1ccc(-c2noc([C@@H]3Cc4ccccc4N3C(C)=O)n2)cc1Cl	19%	-2.19
Cc1cccc(NC(=O)Cn2ccc3ccc(-c4nnc(C)o4)cc32)c1	6%	-0.76
CC(C)c1nnc(C2CCN(C(=O)c3c[nH]c4ccccc34)CC2)o1	11%	-1.46
